Assay results published in PubChem BioAssay (NCI).
This is part of a sample that, as a whole, favours compounds with a hit. Of some 79,000 tested, about 15% had one in any assay. Calls of active or inactive are those of the source. Rule as the data show it: active = growth inhibition above about 70%; inactive = the rest.

Experiments:
[1] = NCI Yeast Anticancer Drug Screen. Data for the wt2 strain (AID 169);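 also: 0% = growth of vehicle-treated yeast cultures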; details: S. cerevisiae wt2 strain growth inhibition, stronger effect = higher value
In short: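 Growth of compound-treated yeast is measured and expressed as inhibition relative to vehicle-only controls.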

[2] = NCI Yeast Anticancer Drug Screen. Data for the mlh1 strain (AID 171);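 also: 0% = growth of vehicle-treated control cultures of the same strain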; details: S. cerevisiae mlh1 strain growth inhibition, stronger effect = higher value
In short: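 Test agents were incubated with yeast bearing a defined DNA damage repair or cell cycle control alteration; values are growth inhibition normalised to vehicle-treated cultures.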

[3] = NCI Yeast Anticancer Drug Screen. Data for the sgs1 strain (AID 173);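 also: 0% = growth of vehicle-only control cultures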; details: S. cerevisiae sgs1 mutant, stronger effect = higher value
In short: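 Strain with an altered DNA repair or cell cycle pathway exposed to compound. Growth then measured. Value = inhibition versus vehicle control.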

[4] = NCI Yeast Anticancer Drug Screen. Data for the mlh1 rad18 strain (AID 175); details: S. cerevisiae mlh1 rad18 strain growth inhibition, stronger effect = higher value
In short: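 A repair-deficient yeast strain is exposed to test compound, and growth is scored relative to vehicle-treated controls.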

[5] = NCI Yeast Anticancer Drug Screen. Data for the rad18 strain (AID 177); details: S. cerevisiae rad18 mutant growth inhibition, stronger effect = higher value
In short: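 DNA-repair-defective yeast; compound treatment; growth inhibition scored against vehicle.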

[6] = NCI Yeast Anticancer Drug Screen. Data for the rad52 strain (AID 147);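 also: 0% = growth of vehicle-treated control cultures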; details: S. cerevisiae rad52 mutant growth inhibition, stronger effect = higher value
In short: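 Growth of repair-deficient yeast cells was compared between compound-treated and vehicle-treated cultures to give percent inhibition.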

[7] = NCI Yeast Anticancer Drug Screen. Data for the wt1 strain (AID 149);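 also: 0% = growth of vehicle-treated wt1 cultures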; details: S. cerevisiae wt1 strain (SPY 50644) growth inhibition, stronger effect = higher value
In short: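 Growth inhibition read against vehicle controls after compound exposure of the wt1 yeast strain.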

[8] = NCI Yeast Anticancer Drug Screen. Data for the rad50EPP+ strain (AID 151);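 also: 0% = growth of vehicle-treated control cultures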; details: S. cerevisiae rad50 mutant strain, stronger effect = higher value
In short: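 Measured: growth inhibition of rad50EPP+ yeast. Reference: vehicle-treated controls. Screen uses strains with defined genetic alterations in DNA damage repair or cell cycle control.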

[9] = NCI Yeast Anticancer Drug Screen. Data for the mgt1 strain (AID 153); details: S. cerevisiae mgt1 mutant growth inhibition, stronger effect = higher value
In short: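 Compounds were applied to mgt1 mutant yeast, and growth was then compared against vehicle-treated control cultures to give percent inhibition.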

[10] = NCI Yeast Anticancer Drug Screen. Data for the rad50 strain (AID 155);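 also: 0% = growth of vehicle-only cultures of the same strain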; details: S. cerevisiae rad50 strain growth inhibition, stronger effect = higher value
In short: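 Readout: growth inhibition relative to vehicle-treated cultures. Compound exposure was carried out in a genetically defined yeast strain deficient in DNA damage repair.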

[11] = NCI Yeast Anticancer Drug Screen. Data for the mec2-1 strain (AID 157); details: S. cerevisiae mec2-1 strain, stronger effect = higher value
In short: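 Compounds were applied to mec2-1 yeast cells. Their growth was then compared with that of vehicle-treated cultures to give growth inhibition.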

[12] = NCI Yeast Anticancer Drug Screen. Data for the rad14 strain (AID 159);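 also: 0% = growth of vehicle-treated control cultures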; details: S. cerevisiae rad14 strain growth inhibition, stronger effect = higher value
In short: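 Growth inhibition vs vehicle controls; genetically altered yeast strain (DNA damage repair defect) treated with test compounds.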

[13] = NCI Yeast Anticancer Drug Screen. Data for the sgs1 mgt1 strain (AID 161);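 also: 0% = growth of cultures given vehicle only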; details: S. cerevisiae sgs1 mgt1 strain, stronger effect = higher value
In short: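 Percent growth inhibition was derived by comparing compound-exposed mutant yeast with vehicle-exposed cultures. The strain carries alterations in DNA damage repair.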

[14] = NCI Yeast Anticancer Drug Screen. Data for the CLN2oe strain (AID 163);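 also: 0% = growth of vehicle-only control cultures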; details: S. cerevisiae CLN2oe strain, stronger effect = higher value
In short: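 Cells of an engineered yeast line with disturbed cell-cycle regulation are treated with compound. Inhibition of growth is then calculated relative to the vehicle-treated reference.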

[15] = NCI Yeast Anticancer Drug Screen. Data for the cln2 rad14 strain (AID 165);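 also: 0% = growth equal to vehicle treated cultures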; details: S. cerevisiae cln2 rad14 strain, stronger effect = higher value
In short: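 Strain: cln2 rad14 yeast, altered in cell cycle control and DNA damage repair. Read-out: growth inhibition vs vehicle.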

[16] = NCI Yeast Anticancer Drug Screen. Data for the bub3 strain (AID 167); details: S. cerevisiae bub3 mutant strain, stronger effect = higher value
In short: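 Readout: yeast growth inhibition, expressed relative to vehicle-only wells. The test organism is a mutant strain from a panel with lesions in DNA repair or checkpoint genes.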

[17] = at 5.0 µM (retest, dose inferred, filed as 0.5)
[18] = at 50.0 µM (retest, dose inferred, filed as 5.0)

Measured: growth inhibition

CC[N+](CC)(CC)c1ccccc1
active: [4]; [18] 99%
inactive: [1]; at 1.2 µM -23% | [1]; at 3.7 µM -32% | [1]; at 11.0 µM -32% | [1]; at 33.0 µM -23% | [1]; at 100.0 µM -30% | [2]; at 1.2 µM -26% | [2]; at 3.7 µM -46% | [2]; at 11.0 µM -43% | [2]; at 33.0 µM -43% | [2]; at 100.0 µM -42% | [3]; at 1.2 µM -15% | [3]; at 3.7 µM -21% | [3]; at 11.0 µM -22% | [3]; at 33.0 µM -19% | [3]; at 100.0 µM -23% | [4]; [17] 30% | [4]; at 50.0 µM 26.2% | [5]; at 1.2 µM 3% | [5]; at 3.7 µM 10% | [5]; at 11.0 µM 6% | [5]; at 33.0 µM 3% | [5]; at 100.0 µM 10%

CCCCC/C(=C(\C#N)C(=O)OCC)c1ccccc1
active: [8]; at 100.0 µM 78%
inactive: [6]; at 1.2 µM -2% | [6]; at 3.7 µM -1% | [6]; at 11.0 µM 1% | [6]; at 33.0 µM 7% | [6]; at 100.0 µM 9% | [7]; at 1.2 µM -2% | [7]; at 3.7 µM -2% | [7]; at 11.0 µM -1% | [7]; at 33.0 µM -4% | [7]; at 100.0 µM -4% | [8]; at 1.2 µM 3% | [8]; at 3.7 µM 3% | [8]; at 11.0 µM 13% | [8]; at 33.0 µM 26% | [9]; at 1.2 µM -3% | [9]; at 3.7 µM -2% | [9]; at 11.0 µM -3% | [9]; at 33.0 µM -2% | [9]; at 100.0 µM 7% | [10]; at 1.2 µM -1% | [10]; at 3.7 µM -1% | [10]; [17] 7% | [10]; at 11.0 µM 4% | [10]; at 33.0 µM 7% | [10]; [18] -4% | [10]; at 50.0 µM -7% | [10]; at 100.0 µM -6% | [11]; at 1.2 µM -7% | [11]; at 3.7 µM -5% | [11]; [17] -5% | [11]; at 11.0 µM -3% | [11]; at 33.0 µM 0% | [11]; [18] -4% | [11]; at 50.0 µM 28.4% | [11]; at 100.0 µM 6% | [12]; at 1.2 µM -1% | [12]; at 3.7 µM -2% | [12]; at 11.0 µM 1% | [12]; at 33.0 µM 8% | [12]; at 100.0 µM 5% | [13]; [17] -1% | [13]; [18] 33% | [13]; at 50.0 µM 36.5% | [14]; at 1.2 µM -2% | [14]; at 3.7 µM -5% | [14]; at 11.0 µM -5% | [14]; at 33.0 µM -4% | [14]; at 100.0 µM 4% | [15]; [17] -7% | [15]; [18] 13% | [15]; at 50.0 µM -99% | [16]; at 1.2 µM 0% | [16]; at 3.7 µM 2% | [16]; [17] 1% | [16]; at 11.0 µM 6% | [16]; at 33.0 µM 11% | [16]; [18] 7% | [16]; at 50.0 µM 52.4% | [16]; at 100.0 µM 14% | [1]; at 1.2 µM -3% | [1]; at 3.7 µM -4% | [1]; at 11.0 µM -3% | [1]; at 33.0 µM -3% | [1]; at 100.0 µM 1% | [2]; at 1.2 µM -2% | [2]; at 3.7 µM 1% | [2]; at 11.0 µM 5% | [2]; at 33.0 µM 10% | [2]; at 100.0 µM 18% | [3]; at 1.2 µM -1% | [3]; at 3.7 µM 2% | [3]; at 11.0 µM 2% | [3]; at 33.0 µM 8% | [3]; at 100.0 µM 17% | [4]; [17] -6% | [4]; [18] 64% | [4]; at 50.0 µM 44.4% | [5]; at 1.2 µM 1% | [5]; at 3.7 µM 3% | [5]; at 11.0 µM 2% | [5]; at 33.0 µM 8% | [5]; at 100.0 µM 14%
